Screening data deposited in PubChem by National Center for Advancing Translational Sciences (NCATS).
TDP1 cell CPT: qHTS for Inhibitors of human tyrosyl-DNA phosphodiesterase 1 (TDP1): qHTS in cells in presence of CPT | chicken DT40 Tdp1-/-;hTDP1 cells + 20 nM CPT, ATP luminescence, 48 h | Potency, µM (titrated, usually from 46.2 µM), without a hit: top-dose activity change, negative = growth inhibition, usual class: inhibitors | hit rate 12% among 420,000; also: potency is read from the fitted curve at half-maximal effect; nearly all actives have a fitted effect of over 55% in size
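Chicken DT40 Tdp1-/- cells stably complemented with human TDP1 were seeded at 400 cells/well in medium containing 20 nM camptothecin, exposed to pin-transferred compounds, and grown at 37 °C for at least 48 hr. Viability was read as ATP luminescence.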
TDP1 cell noCPT: qHTS for Inhibitors of human tyrosyl-DNA phosphodiesterase 1 (TDP1): qHTS in cells in absence of CPT | DT40 Tdp1-/- hTDP1 cells, no CPT, ATP luminescence, 48 h | Potency, µM (top dose mostly 46.2 µM), for inactives: top-dose activity change, negative = growth inhibition, actives largely listed as inhibitors | hit rate 15% among 420,000 | AID 686978, 2013; also: potency is read from the fitted curve at half-maximal effect; nearly all actives have a fitted effect of over 55% in size
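Chicken DT40 Tdp1-/- cells stably complemented with human TDP1 were seeded at 400 cells/well with DMSO in place of 20 nM camptothecin. After compound pinning, cells grew at least 48 hr at 37 °C; viability read by CellTiter-Glo luminescence.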
uPA surface inh: qHTS for Inhibitors of Cell Surface uPA Generation | hit rate 0.31% among 330,000 | cell surface uPA generation assay, qHTS | Potency, µM (highest dose often 38.3 µM), without a hit: top-dose activity change, negative = inhibition, usual class: inhibitors; active = well fitted inhibition curve with a large enough effect; inconclusive = small, poorly fitted or top-dose-only effect; inactive = no such curve, though single readings can be large or run the other way; tested in mouse RAW 264.7 cells; also: potency is read from the fitted curve at half-maximal effect; nearly all actives have a fitted effect of over 55% in size
HT1080 IDH1KD tx: qHTS for induction of synthetic lethality in tumor cells producing 2HG: qHTS for the HT-1080-IDH1KD cell line | AID 686971, 2013 | Potency, µM (titrated, usually from 46.1 µM), for inactives: at the top dose activity, negative = toxicity, actives largely listed as cytotoxic | hit rate 2% among 360,000 | HT-1080 IDH1 knockdown viability, ATP luminescence, 48 h;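 also: potency is read from the fitted curve at half-maximal effect; 0% = DMSO wells and -100% = cell-free medium wells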
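% activity derives from luminescence (CellTiter-Glo), normalised to DMSO and no-cell wells. HT-1080-IDH1KD cells, 750/well, had 48 h compound exposure at 37 °C.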
HT1080NT lethal: qHTS for induction of synthetic lethality in tumor cells producing 2HG: qHTS for the HT-1080-NT fibrosarcoma cell line; HT-1080-NT fibrosarcoma viability, CellTiter-Glo ATP luminescence, 48 h; Potency, µM (series often up to 46.1 µM), without a hit: at the highest dose activity, negative = less viability, hits mostly cytotoxic; hit rate 1.6% among 360,000; AID 686970, 2013;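 also: NT is the 2HG producing partner of a matched IDH1 knockdown line; potency is read from the fitted curve at half-maximal effect; 0% = DMSO-treated cells and -100% = media-only wells without cells; nearly all actives have a fitted effect of over 55% in size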
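Luminescent CellTiter-Glo readout after 48 hours of compound exposure at 37 degrees C defined viability of HT-1080-NT cells. Activity was normalized to DMSO wells and cell-free media wells; concentration-response curves were fitted and assigned curve classes.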
IL-1B inflam inh: qHTS for Inhibitors of Inflammasome Signaling: IL-1-beta AlphaLISA Primary Screen | activity change, % at 57.5 µM | THP-1 LPS/ATP IL-1B secretion, AlphaLISA, 16 h; stronger effect = lower value | hit rate 4.7% among 360,000 | AID 743279, 2014; in the data active = activity change below about -50%; inconclusive = mostly about -30% to -49%
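THP-1 cells pretreated 1 hr with compounds (up to 57.5 uM final), then stimulated with LPS (250 ng/mL final) plus ATP (1.25 mM final); secreted IL-1B measured by AlphaLISA after 16 hr, decreased signal indicating inhibition.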
* marks the source's active call; other numbers are inactive results; ? = inconclusive; · = no result shown; [ ] = dose if it differs, or a comment. Hits are enriched below; roughly 19% of the tested compounds scored in any of these assays. Unless noted, calls follow the shape of the dose curve; as a rule, active = well fitted curve in the direction sought with a large enough effect; inconclusive = small, poorly fitted or top-dose-only effect, or another doubt; inactive = no such curve, though single readings can be large; an effect the other way counts as inactive or inconclusive. Unless noted, % is scaled to controls: 0 for no effect and ±100 for the full control effect.

SMILES	TDP1 cell CPT	TDP1 cell noCPT	uPA surface inh	HT1080 IDH1KD tx	HT1080NT lethal	IL-1B inflam inh
Cc1ccc(-c2nnc(SCC(=O)NCCC(C)C)nc2-c2ccc(C)cc2)cc1	5.8µM*	13µM*	·	·	·	·
COc1ccc(Br)cc1C1NC(=O)c2c(sc3c2CCN(C)C3)N1 (centres undefined)	-2%	-24%	-4%	13%	9%	6
CCOC1=C2[C@H]([C@H]3C(=O)N(c4ccccc4)C(=O)[C@H]3C1)[C@@H](C(C)C)N(S(=O)(=O)c1ccc(C)cc1)[C@H]2c1ccccc1	?	?	·	20%	18%	0
COc1ccc(NC(=O)C2CCN(S(=O)(=O)c3ccc4[nH]c(=O)ccc4c3)CC2)cc1Cl	-7%	3%	·	·	·	·
COc1cccc(-c2ccc3ncnc(N(C)C)c3c2)c1	21µM*	?	·	·	·	·
Cc1cc(C)cc(N2C(=O)CSC2c2ccccn2)c1 (centres undefined)	13%	4%	10%	3%	4%	29
CCc1nc2ccccc2c(C(=O)OCC(=O)Nc2cccc(S(=O)(=O)NC3=NCCCCC3)c2)c1C	16µM*	4.6µM*	-5%	?	?	-84*
Cc1cccc(CS(=O)(=O)CC2Nc3ccc(C(=O)NCc4ccccc4Cl)cc3NC2=O)c1 (centres undefined)	8.2µM*	?	·	·	·	·
O=C(NC1CCCc2ccccc21)C1CCN(C(=O)c2sccc2-n2cccc2)CC1 (centres undefined)	15µM*	?	?	-6%	0%	-21
CC(Oc1ccc(O)cc1)(P(=O)(O)O)P(=O)(O)O	25%	-9%	·	·	·	·
c1cncc(CNc2ncncc2-c2ccc3c(c2)OCO3)c1	6.5µM*	10µM*	·	·	·	·
COc1ccc(-c2sc3ccc(OC)cc3c2C#Cc2cncn2C)cc1	?	?	-21%	?	?	?
COc1ccc2[nH]cc(CCNc3ncncc3-c3ccccc3CN(C)C)c2c1	-18%	-19%	·	·	·	·
O=C(COC(=O)c1ccccc1O)Nc1cccc(S(=O)(=O)N2CCCC2)c1	-26%	3%	10%	1%	1%[9.24 µM]	6
COc1ccc(OC)c(N(CC(=O)N2CCN(c3cc(Cl)ccc3C)CC2)S(C)(=O)=O)c1	15µM*	?	?	?	?	-29
Cc1occc1C(=O)NNC1=CC(=O)CC(C)(C)C1	0%	17%	0%	9%	8%	4
CCOc1ccc(NC2c3ccccc3C(=O)N2Cc2ccco2)cc1 (centres undefined)	16µM*	12µM*	-16%	-6%	-4%	13
Cc1csc(=O)n1CC(=O)OC(C)C(=O)Nc1ccc(N(C)C)cc1 (centres undefined)	-15%	-22%	5%	20%	18%	-14
Cc1ccc(-c2nnc(SCC(=O)Nc3cccc(C(=O)N4CCOCC4)c3)n2C)cc1	?	2%	-4%	-1%	0%	-3
COc1ccc(-c2csc3ncnc(N4CCN(C(=O)c5ccco5)CC4)c23)cc1	23µM*	?	-15%	-21%	-20%	44
CC(C)c1ccc(NC(=O)Nc2nnc([C@@H]3C[C@H](O)[C@@H](CO)O3)s2)cc1	-26%	-11%	·	3%	0%	14
O=[N+]([O-])c1cc(CN2CCN(c3cccc(C(F)(F)F)c3)CC2)c2cccnc2c1O	0.92µM*	1.5µM*	-11%	?	?	108
O=C1C(Oc2ccccc2)C(c2ccc3c(c2)OCO3)N1CCc1ccc(F)cc1 (centres undefined)	-27%	?	5%	-7%	-6%	-8
CC(C(=O)c1ccc(-c2ccccc2)cc1)[n+]1cccc(C(N)=O)c1 (centres undefined)	11%	-10%	-5%	-14%	-10%	7
COc1ccccc1C1CCN(Cc2cccc([N+](=O)[O-])c2)CC1	?	?	2%	1%	0%	36
SMILES	TDP1 cell CPT	TDP1 cell noCPT	uPA surface inh	HT1080 IDH1KD tx	HT1080NT lethal	IL-1B inflam inh
Clc1ccc2nc(-c3ccco3)c(Cc3ccsc3)n2c1	?	?	·	?	?	-15
CCOc1ccc(NC(=O)CN(C)C(=O)c2cc(-c3ccc(OC)cc3)nc3ccccc23)cc1OCC	?	15µM*	-27%	-21%	-4%	-4
OC(c1ccc(F)c(F)c1)c1nc(-c2cccc(C(F)(F)F)c2)cs1 (centres undefined)	16µM*	?	·	?	?	-27
CC1(C)Cc2cccc(OCC(=O)OCC(=O)Nc3ccc(S(N)(=O)=O)cc3)c2O1	-17%	3%	·	1%	-1%	19
O=C(Nc1cc(C2CC2)nn1-c1ccccc1)c1ccc(F)cc1	3%	-18%	9%	0%	7%	4
CN(Cc1c(F)cccc1Cl)C(=O)c1cccc(S(=O)(=O)N2CCN(Cc3ccccc3)CC2)c1	21µM*	?	-2%	-2%	-4%	-27
O[C@@H]1CN(Cc2cccs2)[C@@H](c2ccccc2)C[C@H]1n1cc(-c2ccc(F)cc2)nn1	?	?	·	?	-20%	-2
CCc1ccc(CNC(=O)CC2C(=O)NCCN2Cc2ccccc2F)nc1 (centres undefined)	-18%	5.2µM*	-4%	-16%	2%	10
Cc1oc2c(C)c3oc(=O)c(CCC(=O)N4CCCCC4)c(C)c3cc2c1C	15µM*	10µM*	·	·	·	·
Cc1cn(CC(=O)NCC(c2ccccc2)c2ccccc2)c(=O)[nH]c1=O	-9%	-11%	15%	-1%	5%	-5
Cc1ccccc1NC(=O)Nc1nc(CN)cs1	16µM*	23µM*	·	?	-13%	14
COc1ccc2[nH]cc(CCNc3ncnc4ccc(-c5ccccc5C#N)cc34)c2c1	?	18µM*	·	·	·	·
